Screening results: PubChem BioAssay, National Center for Advancing Translational Sciences (NCATS)
G9a inh = inhibitors of human histone lysine methyltransferase G9a; Q96KQ7; G9a H3K9 monomethylation, AlphaScreen, 2 h; Potency, µM (doses to about 102 µM), inactives show at the highest dose activity, negative = inhibition, most hits filed as inhibitors; 350,000 tested, 8.8% active; AID 504332; also: % is scaled to controls: 0 for no effect and ±100 for the full control effect; nearly all actives have a fitted effect of over 75% in size
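Methyltransferase reactions run at room temperature for 2 h (20 nM enzyme, 500 nM biotin-H3K9 peptide, 20 uM SAM) after a 15 min compound preincubation; product detected by AlphaScreen beads and anti-H3K9me1 antibody.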
L3MBTL1 inh = L3MBTL1 (human) inhibition | Potency, µM (doses to about 57.1 µM), for inactives: top-dose activity, negative = inhibition, actives largely listed as inhibitors | Q9Y468 | AID 485360 | 230,000 tested, 0.66% active | AlphaScreen L3MBTL1–H3K9me1 peptide binding; also: % is scaled to controls: 0 for no effect and ±100 for the full control effect; nearly all actives have a fitted effect of over 60% in size
Target sequence (Q9Y468 whole entry, looked up): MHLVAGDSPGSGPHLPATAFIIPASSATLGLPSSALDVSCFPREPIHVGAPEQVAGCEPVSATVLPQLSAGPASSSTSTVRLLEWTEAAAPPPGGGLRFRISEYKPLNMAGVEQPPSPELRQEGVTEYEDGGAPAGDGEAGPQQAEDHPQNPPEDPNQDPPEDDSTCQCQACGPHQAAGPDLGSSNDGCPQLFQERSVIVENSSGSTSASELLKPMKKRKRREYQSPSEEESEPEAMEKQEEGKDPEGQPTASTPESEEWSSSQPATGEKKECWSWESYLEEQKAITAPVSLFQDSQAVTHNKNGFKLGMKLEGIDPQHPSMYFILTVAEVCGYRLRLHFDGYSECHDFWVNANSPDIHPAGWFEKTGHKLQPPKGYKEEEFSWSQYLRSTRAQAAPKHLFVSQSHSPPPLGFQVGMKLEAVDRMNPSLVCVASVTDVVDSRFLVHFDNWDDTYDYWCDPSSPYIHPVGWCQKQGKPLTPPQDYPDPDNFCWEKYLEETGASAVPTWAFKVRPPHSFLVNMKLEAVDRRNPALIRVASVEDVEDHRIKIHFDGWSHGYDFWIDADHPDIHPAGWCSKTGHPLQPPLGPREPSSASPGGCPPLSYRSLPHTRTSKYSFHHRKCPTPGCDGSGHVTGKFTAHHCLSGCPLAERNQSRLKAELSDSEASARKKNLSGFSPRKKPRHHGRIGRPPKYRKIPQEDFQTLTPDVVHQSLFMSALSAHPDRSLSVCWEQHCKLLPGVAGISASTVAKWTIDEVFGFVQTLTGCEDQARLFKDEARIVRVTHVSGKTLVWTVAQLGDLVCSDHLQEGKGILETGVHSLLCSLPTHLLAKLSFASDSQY
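L3MBTL1 50 nM + b-AHA-H3(1-15)K9me1 75 nM, 30 min RT; compound added, 30 min RT; streptavidin donor/Ni-chelate acceptor beads 10 ug/mL each final, 30 min RT dark; AlphaScreen read.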
BAZ2B inh = inhibitors of human BAZ2B bromodomain; AlphaScreen BAZ2B-H3K14Ac peptide displacement; AID 504333; 360,000 tested, 4.4% active; Potency, µM (doses to about 114 µM), inactives show at the highest dose activity change, negative = inhibition, usual class: inhibitors; also: % is scaled to controls: 0 for no effect and ±100 for the full control effect; nearly all actives have a fitted effect of over 60% in size
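BAZ2B (50 nM) with biotin-H3(5-23)K14Ac peptide (50 nM) in PBS pH 7.4, 0.01% Tween-20, preformed 30 min, then compound 30 min at room temperature; top concentration 110uM. AlphaScreen streptavidin donor/nickel chelate acceptor beads (10 ug/mL final), 20 min dark, signal read.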
JMJD2A Tudor inh = JMJD2A Tudor domain (human) inhibition. O75164. AlphaScreen JMJD2A-Tudor / H3K4me3 peptide binding. Potency, µM (top dose mostly 114 µM), for the others: at the highest dose activity change, negative = inhibition, usual class: inhibitors. 390,000 tested, 4.4% active; also: % is scaled to controls: 0 for no effect and ±100 for the full control effect; nearly all actives have a fitted effect of over 50% in size
HP1b binding inh = blocks HP1-beta chromodomain binding to methylated histone tails; Potency, µM (highest dose often 114 µM), without a hit: at the highest dose activity change, negative = inhibition, most hits filed as inhibitors; P83916; AlphaScreen HP1-beta / biotin-H3K9me3 peptide binding; 390,000 tested, 0.56% active; also: nearly all actives have a fitted effect of over 70% in size
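Compound inhibition of the preformed complex between 50 nM HP1-beta and 50 nM biotinylated H3K9me3 peptide was read by AlphaScreen. Buffer was PBS pH 7.4 with 0.01% Tween-20. Incubations ran 30 min at room temperature, with 10 ug/mL donor/acceptor beads.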
* = called active by the depositor; ! = not confirmed by another sample; [ ] = another dose, or the depositor's remark. Only some compounds are listed: those with a hit (about 11% of all), similar ones and a draw of the others. Calls follow the shape of the dose curve; as a rule, active = well fitted inhibition curve with a large enough effect; inconclusive = small, poorly fitted or top-dose-only effect; inactive = no such curve, though single readings can be large or run the other way. Potency is read from the fitted curve at half-maximal effect.

What do the screens show for `O=C(CN1CCN(c2ccccc2)CC1)c1ccc2cc[nH]c2c1`?
G9a inh: 11µM*; BAZ2B inh: 14%; JMJD2A Tudor inh: -12%; HP1b binding inh: 28%

Results for CCCCN(CCCC)CC(O)c1cc(Cl)cc2c1-c1ccc(Cl)cc1/C2=C/c1ccc(Cl)cc1 (stereo not given) ?
G9a inh: -48%[2.33 µM]

What do the screens show for `Cc1c(C2=CCN(S(=O)(=O)c3ccc(Br)cc3)CC2)c2ccccc2n1C`?
G9a inh: 40µM*; L3MBTL1 inh: -6%; BAZ2B inh: inconclusive; JMJD2A Tudor inh: -30%; HP1b binding inh: -7%

Results for CCOc1cc(CN2CCN(C(=O)c3ccco3)CC2)ccc1OC ?
G9a inh: -24%[12.7 µM]; L3MBTL1 inh: 4%; BAZ2B inh: 50µM*; JMJD2A Tudor inh: 5.6µM*; HP1b binding inh: inconclusive

How did Cc1ccc(NC(=O)CSc2nnc3[nH]c(=O)cc(-c4ccccc4)n23)cc1Cl do in these assays?
G9a inh: 0%[59 µM]; BAZ2B inh: -13%; JMJD2A Tudor inh: inconclusive; HP1b binding inh: -6%

Results for COc1ccc(-c2ccc(CCC(=O)O)n2-c2cc(Cl)ccc2O)cc1 ?
G9a inh: inconclusive; BAZ2B inh: inconclusive; JMJD2A Tudor inh: -34%; HP1b binding inh: -3%

Results for Cc1ccc(C2C3=C(CCCC3=O)Nc3[nH]c(=S)[nH]c(=O)c32)cc1 (stereo not given) ?
G9a inh: -50%[2.33 µM]; L3MBTL1 inh: 2%; BAZ2B inh: 79µM*; JMJD2A Tudor inh: 10µM*; HP1b binding inh: -32%

Results for Cc1cc(=O)oc2cc(OCC(=O)NCc3ccccn3)ccc12 ?
G9a inh: 30%; L3MBTL1 inh: -17%; BAZ2B inh: -7%; JMJD2A Tudor inh: -11%; HP1b binding inh: 13%

What do the screens show for `CCOc1cccc(C(=O)Nc2ccc3ccccc3c2)c1`?
G9a inh: -11%; L3MBTL1 inh: 18%; BAZ2B inh: 4%; JMJD2A Tudor inh: 4%; HP1b binding inh: 42%

What do the screens show for `O=C(Cc1ccc([N+](=O)[O-])cc1)N1CCN(c2ccc([N+](=O)[O-])cc2)CC1`?
G9a inh: inconclusive; L3MBTL1 inh: -19%; BAZ2B inh: -3%; JMJD2A Tudor inh: -18%; HP1b binding inh: 1%

What do the screens show for `CCc1oc(C(=O)O)cc1CN(CC)CC`?
G9a inh: -27%[59 µM]; BAZ2B inh: -19%; JMJD2A Tudor inh: 32µM*; HP1b binding inh: -2%

What do the screens show for `CCOc1ccc(OCCn2c(=S)[nH]c3ccccc32)cc1`?
G9a inh: 7.1µM*; L3MBTL1 inh: -10%; BAZ2B inh: 50µM*; JMJD2A Tudor inh: inconclusive; HP1b binding inh: inconclusive

What do the screens show for `CC(NC(=O)C1CCN(S(=O)(=O)c2cc([N+](=O)[O-])ccc2Cl)CC1)c1ccccc1` (stereo not given)?
G9a inh: -6%[59 µM]; L3MBTL1 inh: 6%; BAZ2B inh: -21%; JMJD2A Tudor inh: -5%; HP1b binding inh: 14%

How did O=C(O)c1cccc(NC(=S)NC(NC(=O)c2ccccc2[N+](=O)[O-])C(Cl)(Cl)Cl)c1 (stereo not given) do in these assays?
G9a inh: inconclusive; BAZ2B inh: 4%; JMJD2A Tudor inh: -7%; HP1b binding inh: 39%

Results for COc1cccc(NC(=O)Cn2nnc(-c3nc(-c4ccccc4)no3)c2N)c1 ?
G9a inh: -43%[59 µM]; BAZ2B inh: -31%; JMJD2A Tudor inh: -24%; HP1b binding inh: 1%

What do the screens show for `CCCCN(C(=O)CSc1nnc(-c2ccccc2)n1C)c1c(N)n(Cc2ccccc2)c(=O)[nH]c1=O`?
G9a inh: 10µM*; L3MBTL1 inh: 7%; BAZ2B inh: 1%; JMJD2A Tudor inh: -12%; HP1b binding inh: 20%

How did Clc1ccccc1Cn1c(/C=C/c2ccco2)nc2ccccc21 do in these assays?
G9a inh: 10µM*; L3MBTL1 inh: -11%; BAZ2B inh: inconclusive; JMJD2A Tudor inh: inconclusive; HP1b binding inh: inconclusive

What do the screens show for `COc1ccc(C(=O)Nc2ccc(S(=O)(=O)Nc3nccnc3OC)cc2)cc1`?
G9a inh: -38%[59 µM]; BAZ2B inh: -26%; JMJD2A Tudor inh: -16%; HP1b binding inh: 53%

What do the screens show for `N#CCCN/N=C(/Cc1nc2ccccc2[nH]1)c1ccc(Cl)cc1`?
G9a inh: inconclusive; BAZ2B inh: -6%

How did Cc1ccc(OCC(O)CN2CCOCC2)c(C)c1 (stereo not given) do in these assays?
G9a inh: 89µM*; L3MBTL1 inh: 9%; BAZ2B inh: -36%; JMJD2A Tudor inh: 89µM*; HP1b binding inh: 1%
